Test results as given in the supplement of paper PMC10849652.
Targets with a hit are over-represented here; the source holds about 7,900 in all. About 0.6% of all pairs of compound and target were hits. A number with no mark means an inactive call.

compound: CS(=O)(=O)c1ccc(-c2cnc(N)c(C(=O)Nc3ccccc3)n2)cc1; test: log2 fold change, soluble protein after heating vs DMSO (PISA); higher = thermal stabilisation; K562 cells, 10 uM, 30 min; active = over 0.2 and 3.5 SD of the protein, either way, in both replicates (recomputed)
In short: (§1)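 Aliquots of K562 cells (2×10^6 cells/mL) treated with 10 μM compound for 30 min were heated for 3 min over 48°C-58°C. After pooling and extraction in PBS with 0.5% NP-40 at 4°C, soluble protein from a 21,000xg, 90 min spin was quantified by TMTpro 16plex LC-MS/MS with channel sums equalised. Thermal stability is expressed against control samples, from duplicates, as a log2 fold change.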

UniProt Q14004, sequence (Q14004 whole entry, looked up): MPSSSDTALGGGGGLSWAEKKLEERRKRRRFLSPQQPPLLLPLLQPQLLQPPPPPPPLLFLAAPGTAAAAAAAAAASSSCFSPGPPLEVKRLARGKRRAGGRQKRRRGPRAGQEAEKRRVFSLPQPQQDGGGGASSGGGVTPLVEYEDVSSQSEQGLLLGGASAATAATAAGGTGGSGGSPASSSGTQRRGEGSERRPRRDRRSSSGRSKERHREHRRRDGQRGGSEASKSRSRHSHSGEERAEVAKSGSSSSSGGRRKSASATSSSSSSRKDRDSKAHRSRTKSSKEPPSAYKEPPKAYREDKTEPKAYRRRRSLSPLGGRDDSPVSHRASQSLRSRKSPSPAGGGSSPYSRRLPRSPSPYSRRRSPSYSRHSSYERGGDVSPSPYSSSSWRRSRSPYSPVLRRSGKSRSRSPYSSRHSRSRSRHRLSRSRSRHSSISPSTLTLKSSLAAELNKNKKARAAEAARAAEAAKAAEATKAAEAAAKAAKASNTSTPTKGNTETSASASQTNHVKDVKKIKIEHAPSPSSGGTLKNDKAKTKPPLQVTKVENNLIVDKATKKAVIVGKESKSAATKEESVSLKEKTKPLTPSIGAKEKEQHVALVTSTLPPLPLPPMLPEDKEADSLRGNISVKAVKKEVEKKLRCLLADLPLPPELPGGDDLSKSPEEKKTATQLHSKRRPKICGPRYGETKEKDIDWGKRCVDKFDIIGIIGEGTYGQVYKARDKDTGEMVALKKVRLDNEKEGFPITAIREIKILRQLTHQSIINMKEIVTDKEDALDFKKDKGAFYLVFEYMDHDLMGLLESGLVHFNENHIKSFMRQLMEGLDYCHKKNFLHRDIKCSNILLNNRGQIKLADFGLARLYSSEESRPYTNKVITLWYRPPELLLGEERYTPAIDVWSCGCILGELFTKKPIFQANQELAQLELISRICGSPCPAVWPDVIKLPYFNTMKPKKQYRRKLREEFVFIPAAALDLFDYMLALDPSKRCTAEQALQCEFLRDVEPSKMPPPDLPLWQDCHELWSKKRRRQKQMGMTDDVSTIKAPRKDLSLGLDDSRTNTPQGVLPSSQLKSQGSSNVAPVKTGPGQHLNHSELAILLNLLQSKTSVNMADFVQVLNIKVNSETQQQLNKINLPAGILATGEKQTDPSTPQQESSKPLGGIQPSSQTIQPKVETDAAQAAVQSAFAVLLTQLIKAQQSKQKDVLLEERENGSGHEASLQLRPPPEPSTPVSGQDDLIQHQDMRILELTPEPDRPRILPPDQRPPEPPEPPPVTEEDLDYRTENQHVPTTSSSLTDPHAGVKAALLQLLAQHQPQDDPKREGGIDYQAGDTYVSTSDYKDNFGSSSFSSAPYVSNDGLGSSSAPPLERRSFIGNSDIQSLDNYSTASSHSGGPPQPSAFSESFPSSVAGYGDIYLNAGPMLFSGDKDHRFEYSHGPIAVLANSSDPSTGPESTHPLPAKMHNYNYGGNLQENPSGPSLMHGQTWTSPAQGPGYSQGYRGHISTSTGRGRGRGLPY
UniProt P21964, sequence (P21964 whole entry, looked up): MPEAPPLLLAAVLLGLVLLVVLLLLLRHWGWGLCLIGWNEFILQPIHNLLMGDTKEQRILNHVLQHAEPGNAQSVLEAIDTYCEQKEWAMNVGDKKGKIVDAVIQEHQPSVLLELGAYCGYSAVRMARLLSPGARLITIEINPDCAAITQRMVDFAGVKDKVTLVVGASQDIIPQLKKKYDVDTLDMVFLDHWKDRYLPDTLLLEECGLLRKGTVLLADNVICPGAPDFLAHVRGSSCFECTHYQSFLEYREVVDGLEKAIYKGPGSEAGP
UniProt Q8IWV2, sequence (Q8IWV2 whole entry, looked up): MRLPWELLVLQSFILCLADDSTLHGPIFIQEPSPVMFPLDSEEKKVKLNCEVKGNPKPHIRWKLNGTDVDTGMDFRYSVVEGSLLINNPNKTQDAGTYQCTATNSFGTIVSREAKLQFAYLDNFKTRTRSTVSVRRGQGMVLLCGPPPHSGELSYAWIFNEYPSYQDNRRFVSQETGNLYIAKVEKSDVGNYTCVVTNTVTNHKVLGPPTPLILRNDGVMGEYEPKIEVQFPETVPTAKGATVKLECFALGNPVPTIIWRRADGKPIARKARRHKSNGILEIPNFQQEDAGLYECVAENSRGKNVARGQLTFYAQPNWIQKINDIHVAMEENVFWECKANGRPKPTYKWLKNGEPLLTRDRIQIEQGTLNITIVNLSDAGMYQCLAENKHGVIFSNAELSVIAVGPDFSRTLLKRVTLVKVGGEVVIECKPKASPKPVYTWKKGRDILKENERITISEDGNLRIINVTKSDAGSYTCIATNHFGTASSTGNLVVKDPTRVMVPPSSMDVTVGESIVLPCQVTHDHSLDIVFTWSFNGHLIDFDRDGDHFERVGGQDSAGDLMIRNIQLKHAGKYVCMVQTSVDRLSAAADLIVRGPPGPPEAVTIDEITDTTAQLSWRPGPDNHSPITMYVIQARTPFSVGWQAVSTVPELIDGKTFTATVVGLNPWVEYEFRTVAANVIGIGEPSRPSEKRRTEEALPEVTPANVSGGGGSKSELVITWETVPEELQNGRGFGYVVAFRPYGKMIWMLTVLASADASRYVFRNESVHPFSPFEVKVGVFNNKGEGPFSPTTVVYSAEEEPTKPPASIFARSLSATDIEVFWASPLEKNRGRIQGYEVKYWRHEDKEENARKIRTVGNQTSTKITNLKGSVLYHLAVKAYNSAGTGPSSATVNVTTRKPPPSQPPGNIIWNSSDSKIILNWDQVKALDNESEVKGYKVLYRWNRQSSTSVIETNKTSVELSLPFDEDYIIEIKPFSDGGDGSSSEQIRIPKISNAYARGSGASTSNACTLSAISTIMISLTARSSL
UniProt Q5VT25, sequence (Q5VT25 whole entry, looked up): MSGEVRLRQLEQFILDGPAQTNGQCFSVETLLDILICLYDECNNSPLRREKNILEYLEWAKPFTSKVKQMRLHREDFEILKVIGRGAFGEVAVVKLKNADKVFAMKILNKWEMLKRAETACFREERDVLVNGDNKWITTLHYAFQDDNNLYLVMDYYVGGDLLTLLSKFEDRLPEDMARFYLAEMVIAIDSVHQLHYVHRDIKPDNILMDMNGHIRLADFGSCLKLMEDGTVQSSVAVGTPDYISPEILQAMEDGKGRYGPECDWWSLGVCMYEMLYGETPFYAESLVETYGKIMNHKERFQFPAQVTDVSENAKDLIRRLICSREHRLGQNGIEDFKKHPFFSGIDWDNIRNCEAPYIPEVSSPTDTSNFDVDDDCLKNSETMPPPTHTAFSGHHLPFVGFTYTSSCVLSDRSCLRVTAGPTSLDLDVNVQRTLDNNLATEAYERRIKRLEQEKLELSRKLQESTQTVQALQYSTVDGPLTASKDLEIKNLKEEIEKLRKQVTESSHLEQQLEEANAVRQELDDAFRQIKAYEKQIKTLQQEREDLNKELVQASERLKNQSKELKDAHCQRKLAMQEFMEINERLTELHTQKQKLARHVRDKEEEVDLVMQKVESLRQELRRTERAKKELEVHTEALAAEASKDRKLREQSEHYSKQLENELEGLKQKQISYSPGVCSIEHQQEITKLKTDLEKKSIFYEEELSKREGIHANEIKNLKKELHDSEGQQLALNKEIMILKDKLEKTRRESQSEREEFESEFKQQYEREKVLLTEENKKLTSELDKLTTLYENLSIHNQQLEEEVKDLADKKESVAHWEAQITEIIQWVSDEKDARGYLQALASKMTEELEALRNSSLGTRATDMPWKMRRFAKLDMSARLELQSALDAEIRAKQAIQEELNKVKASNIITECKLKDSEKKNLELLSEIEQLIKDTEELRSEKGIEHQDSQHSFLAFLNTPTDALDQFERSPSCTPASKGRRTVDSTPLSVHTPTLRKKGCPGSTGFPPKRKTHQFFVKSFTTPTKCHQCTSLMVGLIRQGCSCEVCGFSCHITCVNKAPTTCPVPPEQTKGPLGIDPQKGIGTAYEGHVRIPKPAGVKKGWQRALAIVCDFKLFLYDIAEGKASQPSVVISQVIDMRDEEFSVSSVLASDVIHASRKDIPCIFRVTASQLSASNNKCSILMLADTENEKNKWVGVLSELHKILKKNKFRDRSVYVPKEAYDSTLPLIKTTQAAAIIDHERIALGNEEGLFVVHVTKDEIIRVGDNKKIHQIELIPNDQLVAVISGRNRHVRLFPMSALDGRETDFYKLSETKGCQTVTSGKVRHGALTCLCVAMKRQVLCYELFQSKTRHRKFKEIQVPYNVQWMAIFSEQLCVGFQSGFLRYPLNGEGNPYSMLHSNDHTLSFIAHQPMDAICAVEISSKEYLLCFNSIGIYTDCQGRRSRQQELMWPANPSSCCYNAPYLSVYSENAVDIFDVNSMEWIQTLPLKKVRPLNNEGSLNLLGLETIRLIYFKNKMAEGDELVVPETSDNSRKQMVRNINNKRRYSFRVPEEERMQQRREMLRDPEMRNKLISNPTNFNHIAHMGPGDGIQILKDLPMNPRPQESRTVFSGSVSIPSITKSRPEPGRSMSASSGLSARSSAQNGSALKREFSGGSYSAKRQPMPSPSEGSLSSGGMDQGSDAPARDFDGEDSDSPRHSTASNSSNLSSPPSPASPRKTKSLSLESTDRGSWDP
UniProt Q13057, sequence (Q13057 whole entry, looked up): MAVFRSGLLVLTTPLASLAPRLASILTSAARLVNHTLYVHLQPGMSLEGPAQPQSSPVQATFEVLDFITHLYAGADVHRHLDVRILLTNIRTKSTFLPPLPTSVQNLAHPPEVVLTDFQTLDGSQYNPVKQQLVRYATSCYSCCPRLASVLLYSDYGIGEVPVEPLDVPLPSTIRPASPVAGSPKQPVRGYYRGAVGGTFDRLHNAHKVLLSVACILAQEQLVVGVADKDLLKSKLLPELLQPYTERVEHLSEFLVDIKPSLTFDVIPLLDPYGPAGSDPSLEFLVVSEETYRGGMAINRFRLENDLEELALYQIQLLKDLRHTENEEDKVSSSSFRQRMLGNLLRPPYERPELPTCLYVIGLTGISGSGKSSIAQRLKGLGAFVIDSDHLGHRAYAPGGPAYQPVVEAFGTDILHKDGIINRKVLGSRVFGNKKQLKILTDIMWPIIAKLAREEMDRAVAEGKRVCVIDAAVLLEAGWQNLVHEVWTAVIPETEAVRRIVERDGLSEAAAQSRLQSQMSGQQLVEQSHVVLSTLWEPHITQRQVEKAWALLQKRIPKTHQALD

In order of rising log2 fold change:
1. CASC3 (UniProt O15234)  -0.228
2. CD151 (UniProt P48509)  -0.151
3. CSNK1A1 (UniProt P48729)  -0.093
4. CDK13 (UniProt Q14004)  -0.075
5. CLTB (UniProt P09497)  -0.058
6. CDK12 (UniProt Q9NYV4)  -0.056
7. CASTOR2 (UniProt A6NHX0)  -0.053
8. COASY isoform 2 (UniProt Q13057)  -0.052
9. CTBS (UniProt Q01459)  -0.05
10. CCAR2 isoform 2 (UniProt Q8N163)  -0.037
11. CNTN4 (UniProt Q8IWV2)  -0.03
12. CBX1 (UniProt P83916)  -0.03
13. CD55 isoform 7 (UniProt P08174)  -0.023
14. CETN3 (UniProt O15182)  -0.018
15. CPSF6 isoform 2 (UniProt Q16630)  -0.014
16. COX5A (UniProt P20674)  -0.011
17. COPS4 (UniProt Q9BT78)  -0.01
18. CLCN3 isoform 2 (UniProt P51790)  -0.008
19. CCNB1 (UniProt P14635)  -0.002
20. CDC123 (UniProt O75794)  -0.001
21. CLUH (UniProt O75153)  -0.001
22. CHCHD2 (UniProt Q9Y6H1)  0
23. CSTF3 (UniProt Q12996)  0.004
24. CDK5RAP1 (UniProt Q96SZ6)  0.005
25. CNOT1 (UniProt A5YKK6)  0.006
26. CASP10 isoform 4 (UniProt Q92851)  0.006
27. CAD (UniProt P27708)  0.014
28. CDC42BPA isoform 6 (UniProt Q5VT25)  0.03
29. CALB1 (UniProt P05937)  0.033
30. COMT (UniProt P21964)  0.04
31. CS (UniProt O75390)  0.044
32. CEPT1 (UniProt Q9Y6K0)  0.055
33. CLUH, A0A494C0R8  0.055
34. C9orf72 (UniProt Q96LT7)  0.058

In the case of CPT2 (UniProt P23786), the log2 fold change is reported as 0.701 (active).

compound: C[C@@H](Oc1cc(-c2cnn(C3CCNCC3)c2)cnc1N)c1c(Cl)ccc(F)c1Cl [crizotinib]; test: as above
In short: as §1

In order of rising log2 fold change:
1. CPT2 (UniProt P23786)  -0.42
2. CEPT1 (UniProt Q9Y6K0)  -0.226
3. CTBS (UniProt Q01459)  -0.166
4. CALB1 (UniProt P05937)  -0.166
5. C9orf72 (UniProt Q96LT7)  -0.134
6. CDK13 (UniProt Q14004)  -0.124
7. CS (UniProt O75390)  -0.122
8. CSNK1A1 (UniProt P48729)  -0.115
9. CASP10 isoform 4 (UniProt Q92851)  -0.102
10. CLUH (UniProt O75153)  -0.094
11. CNOT1 (UniProt A5YKK6)  -0.087
12. CLCN3 isoform 2 (UniProt P51790)  -0.074
13. COASY isoform 2 (UniProt Q13057)  -0.071
14. CSTF3 (UniProt Q12996)  -0.07
15. CDK12 (UniProt Q9NYV4)  -0.054
16. CPSF6 isoform 2 (UniProt Q16630)  -0.025
17. CCNB1 (UniProt P14635)  -0.021
18. CBX1 (UniProt P83916)  0.001
19. CLTB (UniProt P09497)  0.007
20. CETN3 (UniProt O15182)  0.014
21. CCAR2 isoform 2 (UniProt Q8N163)  0.024
22. CDK5RAP1 (UniProt Q96SZ6)  0.041
23. CASTOR2 (UniProt A6NHX0)  0.045
24. CNTN4 (UniProt Q8IWV2)  0.064
25. CD55 isoform 7 (UniProt P08174)  0.081
26. COPS4 (UniProt Q9BT78)  0.112
27. CHCHD2 (UniProt Q9Y6H1)  0.161
28. CD151 (UniProt P48509)  0.208
29. COX5A (UniProt P20674)  0.245

In the case of COMT (UniProt P21964), the log2 fold change is reported as 0.352 (active).
With CASC3 (UniProt O15234) the log2 fold change was 0.537 (active).
In the case of CLUH, A0A494C0R8, the log2 fold change is reported as -0.575 (active).
In the case of CDC123 (UniProt O75794), the log2 fold change is reported as -0.246 (active).
CDC42BPA isoform 6 (UniProt Q5VT25) was tested, and the log2 fold change was -0.477 (active).
CAD (UniProt P27708) was tested, and the log2 fold change was -0.271 (active).
